From PubChem BioAssay (Tox21)
Results filed as inconclusive are left out. The source made the active and inactive calls. Unless noted, the call rests on the fitted dose curve; in most records, active means well fitted curve in the direction sought with a large enough effect in the repeat runs; inconclusive means weak or mixed curves; inactive means no such curve, though single readings can be large; an effect the other way counts as inactive or inconclusive.

Tests used:
[1] = qHTS assay for small molecule agonists of the p53 signaling pathway (AID 651631; calls by dose curve; further: nearly all actives have a fitted effect of over 15% in size)
Method in brief: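 Beta-lactamase reporter activity under p53 response elements was quantified in HCT-116 cells by FRET fluorescence, following 16 h incubation with test compounds at 37 °C and 2 h substrate development at room temperature.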

[2] = qHTS assay for small molecules that induce genotoxicity in human embryonic kidney cells expressing luciferase-tagged ATAD5 (AID 651632); further: nearly all actives have a fitted effect of over 15% in size
Method in brief: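 Test compounds were delivered by pin tool onto HEK293T reporter cells (2,000/well) expressing ATAD5 fused to luciferase. After 16 hr at 37C, 5% CO2, Amplite was added for 30 min at room temperature and luminescence was measured.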

[3] = qHTS assay for small molecule agonists of the p53 signaling pathway - cell viability (AID 651633; calls by dose curve;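 further: p53RE-bla HCT reporter cells with a stable beta-lactamase p53 reporter; series mostly up to about 83 µM; nearly all actives have a fitted effect of over 30% in size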)
Method in brief: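 p53RE-bla cells, seeded at 4,000 per well and rested 5 h at 37 C/5% CO2, received compounds in DMSO for 16 h at 37 C. CellTiter-Glo was then added, and luminescence was read after 30 min at room temperature to gauge cytotoxicity.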

[4] = qHTS assay for small molecules that induce genotoxicity in human embryonic kidney cells expressing luciferase-tagged ATAD5 - cell viability (AID 651634; calls by dose curve; further: nearly all actives have a fitted effect of over 25% in size)
Method in brief: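 Quantitative high-throughput format. HEK293T cells expressing ATAD5 fused to luciferase were plated at 2,000 cells/well and treated 15.5 hr with compound versus DMSO. Viability was determined by fluorescent live-cell protease substrate, 30 min at 37C.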

[5] = qHTS assay for small molecule disruptors of the mitochondrial membrane potential - cell viability (AID 720634; calls by dose curve;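 further: human HepG2 liver cancer cells; series mostly up to about 83 µM; nearly all actives have a fitted effect of over 20% in size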)
Method in brief: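 Same-well counter-screen: following the MMP dye addition, CellTiter-Glo was added to 1 hr compound-treated HepG2 cells and luminescence read after 30 min at room temperature.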

[6] = qHTS assay to test for compound auto fluorescence at 590 nm (red) in HepG2 cells (AID 720674)
Method in brief: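 Rose Bengal sodium served as the red fluorophore standard. HepG2 monolayers (overnight attachment, MEM with 10% FBS) were exposed to test compounds for 1 hr at 37 C and read at Ex 540/Em 590 nm.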

[7] = qHTS assay to test for compound auto fluorescence at 535 nm (green) in HepG2 cells (AID 720675)
[8] = qHTS assay to test for compound auto fluorescence at 460 nm (blue) in HEK293 cells (AID 720678)
Method in brief: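 HEK293 cells (2,000 per well, medium with 10% dialyzed FBS) attached for 4-5 hr at 37C, then received compound and stood overnight at 37C, 5% CO2. Blue fluorescence was read at Ex/Em 405/460 nm and expressed relative to triamterene.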

[9] = qHTS assay to test for compound auto fluorescence at 590 nm (red) in HEK293 cells (AID 720679)
Method in brief: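 HEK293 cells (2,000/well, medium with 10% dialyzed FBS) attached for 4-5 hr at 37C, received 23 nL compound and were incubated overnight at 37C, 5% CO2. Red fluorescence was then read at 540/590nm Ex/Em, referenced to Rose Bengal sodium.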

[10] = qHTS assay to test for compound auto fluorescence at 535 nm (green) in HEK293 cells (AID 720680)
[11] = qHTS assay to test for compound auto fluorescence at 460 nm (blue) in HEK293 cell free culture (AID 720681)
Method in brief: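 Test compounds were pinned into cell-free culture medium (DMEM with 10% FBS) and fluorescence was read directly at Ex/Em 405/460 nm. Signals were expressed as fluorescence equivalents of triamterene, with DMSO vehicle as control.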

[12] = qHTS assay to test for compound auto fluorescence at 535 nm (green) in HEK293 cell free culture (AID 720682)
Method in brief: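 Each library compound, or DMSO control, is added by pintool to medium alone, comprising DMEM and 10% FBS. Emission at 535 nm following 485 nm excitation is quantified against fluorescein.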

[13] = qHTS assay to test for compound auto fluorescence at 590 nm (red) in HEK293 cell free culture (AID 720683)
Method in brief: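 Tox21 10K library compounds were pinned into cell-free DMEM with 10% FBS and fluorescence was read at excitation 540 nm. Activity is expressed as Rose Bengal sodium equivalency.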

[14] = qHTS assay to test for compound auto fluorescence at 590 nm (red) in HepG2 cell free culture (AID 720684)
Method in brief: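 Readout: intrinsic compound fluorescence at 590 nm emission after 540 nm excitation, scaled to Rose Bengal sodium. Matrix was cell-free MEM with 10% FBS; DMSO vehicle wells served as control.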

[15] = qHTS assay to test for compound auto fluorescence at 460 nm (blue) in HepG2 cell free culture (AID 720685)
Method in brief: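 Cell-free plates of MEM plus 10% FBS received 23 nL compound or DMSO vehicle; blue-channel (405/460 nm) intensity scored against triamterene as reference fluorophore.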

[16] = qHTS assay to test for compound auto fluorescence at 535 nm (green) in HepG2 cell free culture (AID 720686)
[17] = qHTS assay for small molecule disruptors of the mitochondrial membrane potential (AID 720635)
Method in brief: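 HepG2 cells (2,000/well) attached overnight at 37C, then took compound for 1 hr at 37C, 5% CO2. Mito-MPS dye was added for 30 min; fluorescence was read at 490/535 nm (monomers) and 540/590 nm (aggregates).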

[18] = qHTS assay to test for compound auto fluorescence at 460 nm (blue) in HepG2 cells (AID 720687)
Method in brief: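 Cells (2,000/well in MEM with 10% FBS) attached overnight at 37 C, then were exposed to compound or DMSO for 1 hr at 37 C, 5% CO2. Fluorescence read at Ex/Em 405/460 nm, expressed as triamterene-equivalent signal.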

[19] = biological target: Glucocorticoid receptor (Homo sapiens) (UniProt P04150); experiment: qHTS assay to identify small molecule agonists of the glucocorticoid receptor (GR) signaling pathway (AID 720691; active means well fitted activation curve with a large enough effect in the signal ratio in the repeat runs, not every such curve was filed as active; the % refers to the signal ratio)
Glucocorticoid receptor (Homo sapiens), sequence (P04150 whole entry, looked up): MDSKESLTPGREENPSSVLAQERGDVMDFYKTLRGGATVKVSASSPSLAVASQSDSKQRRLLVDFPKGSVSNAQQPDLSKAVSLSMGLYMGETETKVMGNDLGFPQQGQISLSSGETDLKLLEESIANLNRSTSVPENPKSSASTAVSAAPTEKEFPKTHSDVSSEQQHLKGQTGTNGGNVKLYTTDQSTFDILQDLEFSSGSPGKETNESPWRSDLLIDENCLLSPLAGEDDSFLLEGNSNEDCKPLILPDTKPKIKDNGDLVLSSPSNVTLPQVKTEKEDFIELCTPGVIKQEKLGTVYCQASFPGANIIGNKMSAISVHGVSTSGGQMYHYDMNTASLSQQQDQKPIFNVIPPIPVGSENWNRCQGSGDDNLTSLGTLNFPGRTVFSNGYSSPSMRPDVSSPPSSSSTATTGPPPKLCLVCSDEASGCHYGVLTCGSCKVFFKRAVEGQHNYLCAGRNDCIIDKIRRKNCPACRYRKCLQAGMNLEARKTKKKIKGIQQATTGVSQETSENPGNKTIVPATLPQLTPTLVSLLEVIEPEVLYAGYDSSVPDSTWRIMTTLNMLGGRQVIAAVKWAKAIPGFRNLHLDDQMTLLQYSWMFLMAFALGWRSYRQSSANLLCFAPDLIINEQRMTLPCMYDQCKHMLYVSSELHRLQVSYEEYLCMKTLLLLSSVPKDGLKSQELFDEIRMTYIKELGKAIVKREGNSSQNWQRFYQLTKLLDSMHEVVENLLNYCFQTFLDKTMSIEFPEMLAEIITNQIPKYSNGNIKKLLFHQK
Method in brief: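 A HeLa cervical cancer line expressing GR and a glucocorticoid response element-driven beta-lactamase gene is treated with compounds for 18 h; LiveBLAzer B/G FRET substrate is then applied and fluorescence read.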

[20] = biological target: Glucocorticoid receptor (Homo sapiens) (UniProt P04150); experiment: qHTS assay to identify small molecule antagonists of the glucocorticoid receptor (GR) signaling pathway (AID 720692; active means well fitted inhibition curve with a large enough effect in the signal ratio in the repeat runs, not every such curve was filed as active; the % refers to the signal ratio)
Method in brief: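 GRE-bla HeLa line, dex-stimulated (5 nM final). Compound exposure 18 h, 37 C. Beta-lactamase FRET read after 2 h RT substrate.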

Measured: Potency

CCOC(=O)c1cnc2c(cnn2CC)c1NN=C(C)C
not listed: [17] | [18] | [19] | [20]
inactive: all other assays above

NC(=O)N1c2ccccc2CC(=O)c2ccccc21
not listed: [9] | [19] | [20]
inactive: all other assays above

C=COC(=O)C(C)(CC)CCC(C)C (stereo not given)
not listed: [17] | [20]
inactive: all other assays above

Clc1cc(Cl)cc(Cl)c1
not listed: [8] | [14] | [18] | [20]
inactive: all other assays above

COc1cc(C(=O)OC(COCCC(C)C)CN2CCOCC2)cc(OC)c1OC (stereo not given)
not listed: [8] | [15]
inactive: all other assays above

c1ccc(Cc2ccccc2)cc1
not listed: [17]
inactive: all other assays above

CC[C@H]1OC(=O)[C@H](C)[C@@H](O[C@H]2C[C@@](C)(OC)[C@@H](O)[C@H](C)O2)[C@H](C)[C@@H](O[C@@H]2O[C@H](C)C[C@H](N(C)C)[C@H]2O)[C@](C)(OC)C[C@@H](C)C(=O)[C@H](C)[C@@H](O)[C@]1(C)O
not listed: [9] | [20]
inactive: all other assays above

C=C[Si](OC(C)=O)(OC(C)=O)OC(C)=O
not listed: [17] | [20]
inactive: all other assays above
